This note sets out measurements from the supplement of paper PMC5662767.

Structures can show the parent of a compound that is named as a salt.

For this experiment, the system named is Drosophila S2 cl14 SmoIP sensor cells. The experiment can be described thus: normalized SmoIP GFP fluorescence (untreated unstimulated = 0%, untreated Hh-stimulated = 100%); higher = more Smo activation sensor fluorescence. The following applies: compound concentration: 2 uM, 24 h.
The mark [1] stands for this setting: stimulation: Hh conditioned medium (+Hh).
The mark [2] stands for this setting: stimulation: mock conditioned medium (-Hh).
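Note: flow cytometry read-out as median GFP intensity of gated cells, compounds added 30 min before Hh-conditioned or mock medium, mock-treated cells serving as unstimulated baseline.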

Take `C[C@]12CC[C@H]3[C@@H](CC[C@@]45O[C@@H]4C(O)=C(C#N)C[C@]35C)[C@@H]1CC[C@@H]2O` [Trilostane]: the “normalized SmoIP GFP fluorescence” value is, setting by setting: under setting [1], 109%; under setting [2], -0.265%.

For `COc1ccc(C(=O)N2CCCC2=O)cc1` [Aniracetam], the “normalized SmoIP GFP fluorescence” value is 104% under setting [1] and -0.588% under setting [2].

On to `O=C(NCC1CCOCC1)c1cnc(Nc2ccc(Cl)cc2Cl)nc1C(F)(F)F`, for which the “normalized SmoIP GFP fluorescence” value is 102% under setting [1] and -1.63% under setting [2].

For `CN1CCc2cc3c(cc2[C@H]1[C@@H]1OC(=O)c2c1ccc1c2OCO1)OCO3` [bicuculline], the “normalized SmoIP GFP fluorescence” value is, setting by setting: under setting [1], 101%; under setting [2], -3.9%.

With `C[N+](C)(C)CCCCCCCCCC[N+](C)(C)C` [decamethonium-bromide], the “normalized SmoIP GFP fluorescence” value reads like this: under setting [1], 104%; under setting [2], -5.04%.

As to `Cc1cccc(Cc2c[nH]cn2)c1C` [detomidine-hcl], the “normalized SmoIP GFP fluorescence” value was 139% under setting [1] and -8.77% under setting [2].

As for `CCN(C)C(=O)Oc1cccc([C@H](C)N(C)C)c1` [rivastigmine-tartrate-exelon], the “normalized SmoIP GFP fluorescence” value by setting is: under setting [1], 95.8%; under setting [2], -3.05%.

Turning to `C[C@](O)(COc1ccc(C#N)cc1)C(=O)Nc1ccc(C#N)c(C(F)(F)F)c1` [Ostarine], the “normalized SmoIP GFP fluorescence” value under setting [1] came out at 119% and the “normalized SmoIP GFP fluorescence” value under setting [2] is 2.97%.

Regarding `[O-][n+]1ccccc1[S-].[O-][n+]1ccccc1[S-].[Zn+2]` [zinc-pyrithione], the “normalized SmoIP GFP fluorescence” value by setting is: under setting [1], 131%; under setting [2], 2.35%.

Turning to `COc1cc(-n2c(=S)[nH]c3ccccc3c2=O)c(Cl)cc1Cl` [mdivi-1], the “normalized SmoIP GFP fluorescence” value reads like this: under setting [1], 108%; under setting [2], -1.34%.

For `CCOc1ccccc1-n1c(C(C)N2CCN(C(=O)COc3ccc(Cl)cc3)CC2)nc2ccccc2c1=O` (stereo unspecified) [erastin], the “normalized SmoIP GFP fluorescence” value under setting [1] turned out to be 134% and the “normalized SmoIP GFP fluorescence” value under setting [2] was determined as 3.66%.

In the case of `O=C(O)CNC(=O)c1c(O)c2ccccc2n(Cc2ccccc2)c1=O`, the “normalized SmoIP GFP fluorescence” value runs as follows: under setting [1], 109%; under setting [2], -2.82%.

Turning to `N#CC(C#N)=Cc1ccc(O)c(O)c1` [ag-18-tyrphostin-23], the “normalized SmoIP GFP fluorescence” value is, setting by setting: under setting [1], 147%; under setting [2], -12%.
